Measured values: the supplement of paper PMC10849652
The full data set covers some 7,900 targets. This sample favours those with a hit. About 0.6% of all pairs of compound and target were hits.

Columns and labels:
Assay in all cases: log2 fold change, soluble protein after heating vs DMSO (PISA); higher = thermal stabilisation; K562 cells, 10 uM, 30 min; active = over 0.2 and 3.5 SD of the protein, either way, in both replicates (recomputed)
[1] = compound: C1=CC=C(C=C1)[C@H](COC2=CC3=C(C=C2)NC(=O)N3)NC(=O)C4=CC=CN(C4=O)CC5=CC(=C(C=C5)F)F
Outline: (§1)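 K562 cells at 2×10^6 cells/mL were treated with 10 μM compound for 30 min. Aliquots were heated for 3 min across 48°C-58°C, pooled, and extracted in PBS with 0.5% NP-40 at 4°C; soluble protein was the supernatant after 21,000xg for 90 min. Soluble protein was quantified by TMTpro 16plex LC-MS/MS with channel sums equalised, and reported as log2 fold change in thermal stability against DMSO controls, with values from duplicates.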

[2] = compound: CC1=C(SC2=C1C(=N[C@H](C3=NN=C(N32)C)CC(=O)N)C4=CC=C(C=C4)Cl)C
Outline: as §1

[3] = compound: CC1=C2C(=CC=C1)N=C(N(C2=O)C3=CC=CC=C3C)CN4C=NC5=C(N=CN=C54)N
Outline: as §1

[4] = compound: Cc1sc2c(c1C)C(c1ccc(Cl)cc1)=N[C@@H](CC(=O)OC(C)(C)C)c1nnc(C)n1-2
Outline: as §1

[5] = compound: c1ccc([C@@H]2C[C@H]2NC2CCNCC2)cc1
Outline: as §1

Measured: log2 fold change

POLR3K (UniProt Q9Y2Y1)
Sequence of UniProt Q9Y2Y1 (Q9Y2Y1 whole entry, looked up): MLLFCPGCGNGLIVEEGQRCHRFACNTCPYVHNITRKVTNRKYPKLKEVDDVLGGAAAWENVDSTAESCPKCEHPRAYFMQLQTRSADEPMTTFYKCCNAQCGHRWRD
inactive: [1] -0.009 | [2] -0.008 | [3] -0.029 | [4] 0.021 | [5] 0.056

POMP (UniProt Q9Y244)
inactive: [1] -0.101 | [2] -0.077 | [3] -0.069 | [4] -0.018 | [5] -0.009

PHAX (UniProt Q9H814)
Sequence of UniProt Q9H814 (Q9H814 whole entry, looked up): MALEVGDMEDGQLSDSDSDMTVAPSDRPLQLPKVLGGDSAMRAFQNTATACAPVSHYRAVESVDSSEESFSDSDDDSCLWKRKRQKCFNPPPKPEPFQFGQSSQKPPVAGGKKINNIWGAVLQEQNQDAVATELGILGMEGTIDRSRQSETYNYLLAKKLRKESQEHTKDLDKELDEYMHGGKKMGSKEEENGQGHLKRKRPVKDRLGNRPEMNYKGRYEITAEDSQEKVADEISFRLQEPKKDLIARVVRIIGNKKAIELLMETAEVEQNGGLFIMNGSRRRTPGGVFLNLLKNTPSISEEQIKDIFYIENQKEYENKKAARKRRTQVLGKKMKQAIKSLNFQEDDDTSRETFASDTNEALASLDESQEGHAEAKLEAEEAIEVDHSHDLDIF
inactive: [1] 0.014 | [2] -0.019 | [3] -0.015 | [4] -0.024 | [5] 0.022

PRKAR2B (UniProt P31323)
inactive: [1] -0.065 | [2] -0.012 | [3] -0.06 | [4] -0.024 | [5] 0.007

PTGR2 (UniProt Q8N8N7)
inactive: [1] 0.004 | [2] 0.055 | [4] -0.043 | [5] -0.091
active: [3] 0.581

PPP1R12A (UniProt O14974)
inactive: [1] 0.005 | [2] 0.057 | [3] 0.047 | [4] 0.035 | [5] -0.008

PLCL1 (UniProt Q15111)
Sequence of UniProt Q15111 (Q15111 whole entry, looked up): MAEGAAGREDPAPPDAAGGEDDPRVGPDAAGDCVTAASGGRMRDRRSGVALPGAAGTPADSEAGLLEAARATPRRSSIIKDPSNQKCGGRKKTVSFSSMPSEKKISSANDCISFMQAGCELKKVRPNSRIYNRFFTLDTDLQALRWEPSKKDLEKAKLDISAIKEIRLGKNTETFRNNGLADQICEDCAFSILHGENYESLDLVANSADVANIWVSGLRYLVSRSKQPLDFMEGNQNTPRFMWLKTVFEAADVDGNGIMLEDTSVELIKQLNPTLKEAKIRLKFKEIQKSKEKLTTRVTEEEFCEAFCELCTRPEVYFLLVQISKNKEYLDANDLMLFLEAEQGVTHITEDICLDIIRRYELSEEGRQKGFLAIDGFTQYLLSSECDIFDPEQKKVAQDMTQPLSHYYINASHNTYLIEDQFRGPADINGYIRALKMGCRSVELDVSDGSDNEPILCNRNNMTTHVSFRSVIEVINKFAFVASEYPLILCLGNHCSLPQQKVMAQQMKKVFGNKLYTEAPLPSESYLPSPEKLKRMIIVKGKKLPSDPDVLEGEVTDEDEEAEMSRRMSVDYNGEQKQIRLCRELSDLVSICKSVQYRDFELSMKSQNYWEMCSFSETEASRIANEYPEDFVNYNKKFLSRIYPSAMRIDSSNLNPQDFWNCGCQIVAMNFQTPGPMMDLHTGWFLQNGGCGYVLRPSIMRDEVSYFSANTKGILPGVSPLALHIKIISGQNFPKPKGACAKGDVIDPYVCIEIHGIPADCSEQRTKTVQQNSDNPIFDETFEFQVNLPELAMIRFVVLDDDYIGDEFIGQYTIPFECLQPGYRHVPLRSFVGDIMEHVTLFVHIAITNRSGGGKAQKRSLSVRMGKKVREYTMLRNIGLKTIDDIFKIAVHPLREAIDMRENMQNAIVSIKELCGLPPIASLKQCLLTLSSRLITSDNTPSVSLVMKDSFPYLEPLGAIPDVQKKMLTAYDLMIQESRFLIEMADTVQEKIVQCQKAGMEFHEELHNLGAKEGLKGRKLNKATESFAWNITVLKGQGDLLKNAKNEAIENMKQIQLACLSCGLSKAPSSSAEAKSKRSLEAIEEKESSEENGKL
inactive: [1] 0.12 | [2] 0.073 | [3] 0.165 | [4] -0.029 | [5] 0.052

PURA (UniProt Q00577)
inactive: [1] 0.116 | [2] -0.403 | [3] -0.092 | [4] 0.298 | [5] 0.043

POLR2C (UniProt P19387)
inactive: [1] -0.091 | [2] 0.125 | [3] -0.023 | [4] 0.155 | [5] -0.092

PKN2 (UniProt Q16513)
Sequence of UniProt Q16513 (Q16513 whole entry, looked up): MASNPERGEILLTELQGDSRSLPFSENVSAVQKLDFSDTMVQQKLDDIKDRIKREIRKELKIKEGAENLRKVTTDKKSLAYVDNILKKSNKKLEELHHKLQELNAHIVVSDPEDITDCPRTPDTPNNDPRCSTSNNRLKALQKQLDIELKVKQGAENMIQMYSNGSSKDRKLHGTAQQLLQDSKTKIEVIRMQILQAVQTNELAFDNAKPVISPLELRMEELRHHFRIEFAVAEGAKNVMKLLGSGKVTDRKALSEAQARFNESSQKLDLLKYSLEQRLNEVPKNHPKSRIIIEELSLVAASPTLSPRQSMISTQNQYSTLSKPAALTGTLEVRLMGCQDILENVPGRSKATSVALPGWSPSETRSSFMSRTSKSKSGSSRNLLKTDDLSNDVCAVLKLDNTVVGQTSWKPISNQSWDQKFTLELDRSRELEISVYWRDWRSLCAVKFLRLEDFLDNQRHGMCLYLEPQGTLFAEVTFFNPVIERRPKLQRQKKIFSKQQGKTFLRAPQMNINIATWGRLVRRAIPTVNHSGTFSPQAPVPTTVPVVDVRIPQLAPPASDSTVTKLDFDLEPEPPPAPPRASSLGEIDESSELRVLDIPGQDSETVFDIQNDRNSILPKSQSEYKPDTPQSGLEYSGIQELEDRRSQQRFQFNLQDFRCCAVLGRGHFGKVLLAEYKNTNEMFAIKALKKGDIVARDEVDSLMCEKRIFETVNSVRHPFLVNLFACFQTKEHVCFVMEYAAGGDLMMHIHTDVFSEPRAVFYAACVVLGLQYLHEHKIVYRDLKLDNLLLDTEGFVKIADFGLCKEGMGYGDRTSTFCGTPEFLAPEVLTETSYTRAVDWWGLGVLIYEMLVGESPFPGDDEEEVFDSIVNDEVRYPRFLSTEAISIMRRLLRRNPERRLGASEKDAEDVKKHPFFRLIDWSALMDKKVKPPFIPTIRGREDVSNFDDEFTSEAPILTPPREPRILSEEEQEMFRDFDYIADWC
inactive: [1] -0.075 | [2] 0.103 | [3] 0.066 | [4] 0.029 | [5] 0.044

PCK2 (UniProt Q16822)
Sequence of UniProt Q16822 (Q16822 whole entry, looked up): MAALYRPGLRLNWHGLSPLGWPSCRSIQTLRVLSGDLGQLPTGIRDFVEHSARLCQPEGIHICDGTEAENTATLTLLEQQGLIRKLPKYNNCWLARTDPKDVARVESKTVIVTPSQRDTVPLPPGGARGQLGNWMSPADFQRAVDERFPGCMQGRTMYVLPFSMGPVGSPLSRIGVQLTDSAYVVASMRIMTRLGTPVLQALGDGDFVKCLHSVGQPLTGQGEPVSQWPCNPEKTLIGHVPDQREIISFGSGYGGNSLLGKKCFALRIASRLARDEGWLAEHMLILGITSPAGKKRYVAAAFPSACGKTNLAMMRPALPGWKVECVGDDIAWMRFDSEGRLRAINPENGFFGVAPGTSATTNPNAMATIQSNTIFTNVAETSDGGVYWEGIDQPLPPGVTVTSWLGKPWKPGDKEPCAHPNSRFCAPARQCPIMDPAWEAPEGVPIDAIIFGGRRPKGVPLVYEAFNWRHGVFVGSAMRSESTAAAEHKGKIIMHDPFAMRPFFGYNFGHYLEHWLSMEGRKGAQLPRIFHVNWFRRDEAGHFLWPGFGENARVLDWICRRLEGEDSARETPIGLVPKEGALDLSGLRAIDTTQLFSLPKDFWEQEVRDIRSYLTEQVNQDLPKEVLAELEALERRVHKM
inactive: [1] 0.051 | [2] 0.038 | [3] 0.057 | [4] 0.008 | [5] -0.038

PNN (UniProt Q9H307)
inactive: [1] 0.084 | [2] 0.021 | [5] 0.012

PIAS4 (UniProt Q8N2W9)
inactive: [4] 0.129

PLA2G15 (UniProt Q8NCC3)
inactive: [1] 0.02 | [2] -0.01 | [3] -0.034 | [4] -0.001 | [5] 0

POLB (UniProt P06746)
inactive: [2] 0.053 | [4] -0.107 | [5] -0.006

POGZ (UniProt Q7Z3K3)
inactive: [2] 0.056 | [3] 0.099 | [4] 0.025 | [5] -0.032

PSMB9 (UniProt P28065)
inactive: [1] 0.182 | [2] 0.138 | [3] 0.179 | [5] -0.203

PDCD4 (UniProt Q53EL6)
inactive: [1] -0.055 | [2] 0.002 | [3] 0.053 | [4] -0.167 | [5] -0.003

PEX11B (UniProt O96011)
inactive: [1] -0.027 | [2] 0.056 | [3] -0.01 | [4] -0.008 | [5] -0.005

PCBP2 (UniProt F8VZX2)
inactive: [1] -0.1 | [2] -0.107 | [5] 0.019

PUM1 (UniProt Q14671)
inactive: [2] 0.116 | [4] 0.059 | [5] -0.094

PHKA1 (UniProt P46020)
Sequence of UniProt P46020 (P46020 whole entry, looked up): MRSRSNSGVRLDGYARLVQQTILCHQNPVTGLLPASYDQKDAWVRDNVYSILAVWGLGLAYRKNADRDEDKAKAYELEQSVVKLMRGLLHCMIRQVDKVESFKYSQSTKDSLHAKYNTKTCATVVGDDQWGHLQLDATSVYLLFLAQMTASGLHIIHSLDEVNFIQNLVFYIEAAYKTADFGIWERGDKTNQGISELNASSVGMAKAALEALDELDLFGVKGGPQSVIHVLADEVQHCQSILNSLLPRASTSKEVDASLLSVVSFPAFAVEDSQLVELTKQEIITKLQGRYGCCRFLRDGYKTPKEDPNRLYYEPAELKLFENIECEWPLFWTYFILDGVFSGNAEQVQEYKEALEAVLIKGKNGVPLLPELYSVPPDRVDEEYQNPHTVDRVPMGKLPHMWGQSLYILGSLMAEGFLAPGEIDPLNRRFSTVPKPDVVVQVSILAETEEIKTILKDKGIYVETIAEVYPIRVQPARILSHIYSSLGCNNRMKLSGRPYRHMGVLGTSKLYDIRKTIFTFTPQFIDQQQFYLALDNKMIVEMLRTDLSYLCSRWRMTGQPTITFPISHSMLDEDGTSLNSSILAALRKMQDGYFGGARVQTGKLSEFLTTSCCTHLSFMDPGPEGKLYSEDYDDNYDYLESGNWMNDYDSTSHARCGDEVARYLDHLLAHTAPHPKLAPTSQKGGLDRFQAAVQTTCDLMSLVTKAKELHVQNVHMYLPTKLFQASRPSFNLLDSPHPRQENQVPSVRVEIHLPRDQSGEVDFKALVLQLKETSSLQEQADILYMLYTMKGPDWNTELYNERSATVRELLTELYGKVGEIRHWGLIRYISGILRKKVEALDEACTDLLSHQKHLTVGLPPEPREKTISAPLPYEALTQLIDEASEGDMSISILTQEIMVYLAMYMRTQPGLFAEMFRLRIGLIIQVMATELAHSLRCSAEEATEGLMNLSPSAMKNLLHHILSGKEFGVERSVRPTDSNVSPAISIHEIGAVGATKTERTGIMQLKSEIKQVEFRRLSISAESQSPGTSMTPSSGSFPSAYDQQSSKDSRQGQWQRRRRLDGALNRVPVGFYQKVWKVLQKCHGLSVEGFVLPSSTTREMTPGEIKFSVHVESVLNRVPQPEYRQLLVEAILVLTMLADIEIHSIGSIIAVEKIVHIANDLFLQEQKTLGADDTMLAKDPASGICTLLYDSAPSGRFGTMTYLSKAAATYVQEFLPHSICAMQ
inactive: [1] 0.028 | [2] -0.078 | [4] 0.103 | [5] 0.011

PDPK1 (UniProt O15530)
Sequence of UniProt O15530 (O15530 whole entry, looked up): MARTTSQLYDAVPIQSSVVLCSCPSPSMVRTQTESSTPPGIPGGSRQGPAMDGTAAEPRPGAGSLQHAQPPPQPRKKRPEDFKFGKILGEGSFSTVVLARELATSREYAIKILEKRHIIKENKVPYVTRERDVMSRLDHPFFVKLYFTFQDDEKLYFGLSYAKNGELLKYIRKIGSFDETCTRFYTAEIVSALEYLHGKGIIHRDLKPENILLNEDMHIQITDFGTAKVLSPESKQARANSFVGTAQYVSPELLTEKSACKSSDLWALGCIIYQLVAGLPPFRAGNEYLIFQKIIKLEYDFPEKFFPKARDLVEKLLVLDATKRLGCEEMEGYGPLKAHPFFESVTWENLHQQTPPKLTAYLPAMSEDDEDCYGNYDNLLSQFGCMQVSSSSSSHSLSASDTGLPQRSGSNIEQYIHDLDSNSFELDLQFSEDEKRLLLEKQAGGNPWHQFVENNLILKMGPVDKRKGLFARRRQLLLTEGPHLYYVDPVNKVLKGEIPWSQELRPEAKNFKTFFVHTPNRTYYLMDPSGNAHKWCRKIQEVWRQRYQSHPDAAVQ
inactive: [2] 0.065 | [3] 0.014 | [4] -0.038 | [5] -0.018

PAN2 (UniProt Q504Q3)
inactive: [1] -0.298 | [3] 0.053

PHC3 isoform 7 (UniProt Q8NDX5)
inactive: [1] -0.023 | [2] -0.025 | [5] -0.075

PSMD8 (UniProt K7EK21)
inactive: [2] -0.11 | [5] 0.188

PPP2R5B (UniProt Q15173)
inactive: [1] -0.058 | [3] -0.098

PCNX1 (UniProt Q96RV3)
inactive: [1] 0.064 | [3] 0.103 | [4] -0.122

PRKAR1B (UniProt P31321)
inactive: [1] 0.21 | [2] -0.026 | [3] 0.059 | [4] 0.019 | [5] -0.061
